Measured values published in PubChem BioAssay AID720514 (Broad Institute, 2013).
In all, about 2,100 compounds went through this assay and about 300 (14%) were called active. Roughly 2% stayed inconclusive and do not appear here.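 Rule for the calls: active = every replicate test run called active, with the signal falling and half-maximal concentration within twice the top valid dose; inconclusive = the replicate test runs disagree in their calls; inactive = every test run inactive, including effects in the opposite direction.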 Not all results are given here. Results with a measured potency or affinity are listed apart.

Assay: reduced cellular PGC1a acetyl-lysine signal – cell-based, cherry-picked samples, dose response (AID 720514);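 note: 0% = neutral control wells and -100% = positive control wells; actives lower the acetylation signal so they count as inhibitors of PGC1a acetylation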
Settings: U2OS PGC1a acetylation, AlphaLISA, overnight; series mostly up to 19.5 µM; activity change, negative = inhibition: at the top concentration

Activity change, negative = inhibition, inactive:
Cc1csc(NC(=O)CSc2nsc(SCC(=O)Nc3nc(C)cs3)c2C#N)n1 75%
CN1CCN(c2ccc(CNC(=O)c3ccc(-c4ccnn4C)c4ccoc34)cc2)CC1 66.9%
COc1cc(CN2CCCC(CO)(Cc3cccc(Cl)c3)C2)cc2c1OCO2 (stereo not given) 61.2%
CCOc1ccc(N(C)S(=O)(=O)c2cc(-c3cc(C)no3)ccc2C(C)C)cc1 144%
C[C@@H]1CN([C@@H](C)CO)C(=O)c2c(c3ccccc3n2C)-c2ccccc2CO[C@@H]1CN(C)C(=O)Nc1ccc2c(c1)OCO2 163% [at 21 µM]
COC(=O)c1cc(S(=O)(=O)N2CCN(c3ccc(C(C)=O)cc3)CC2)c[nH]1 112%
CCC(=O)N(CC)c1nc(-c2ccc(OC)cc2)cs1 58.5%
CSc1nc(NCc2ccco2)c2ccccc2n1 41.5%
Cc1ccc2oc(-c3ccc(NC(=O)c4cccnc4)cc3)nc2c1 276%
CC(C)CCNc1nc(N2CCCC2)c2c(c1C#N)CCN(C)C2 68.1% [at 10 µM]
COc1ccc(CCC(=O)NCCS(=O)(=O)N2CCN(c3ccccc3)CC2)cc1 49.9%
COc1ccccc1CN1CCCC(C(=O)N(C)Cc2ccccc2)C1 (stereo not given) 56.3% [at 10 µM]
OC(c1ccccc1)(C1CCCCC1)C(CN1CCOCC1)c1ccccc1 (stereo not given) 75.2% [at 10 µM]
CC/C(=C(\c1ccc(O)cc1)c1ccc(OCCN(C)C)cc1)c1ccccc1 137% [at 10 µM]
CCN1CCN(C(=O)c2ccc3c(=O)n(CCC4=CCCCC4)c(=O)[nH]c3c2)CC1 90.2%
O=[N+]([O-])c1ccc(N2CCN(CC3CCCCC3)CC2)cc1 41.3%
c1ccc(C(c2nnnn2Cc2cccs2)N2CCN(C3CCCC3)CC2)cc1 (stereo not given) 49.8%
COc1ccc(C(c2nnnn2C2CCCC2)N2CCC(C)CC2)c(OC)c1 (stereo not given) 74.1%
COc1ccc(-n2nnnc2CNC(=O)c2ccc3ccccc3c2)cc1 48.8% [at 10 µM]
c1ccc(Cn2nnnc2C(c2cccs2)N2CCCCCC2)cc1 (stereo not given) 44.4%
CC(C)C(c1nnnn1Cc1ccccc1)N(Cc1ccco1)Cc1cccs1 (stereo not given) 141%
c1ccc(CN2OCC3Cn4c(nc5ccccc54)C32)cc1 (stereo not given) 31.5%
COc1cccc(CN2C[C@@H]3N[C@H](C2)C3c2ccc(-c3ccccc3F)cc2)c1 (stereo not given in full) 46.1%
CCOC(=O)Cn1cnc2scc(-c3ccccc3)c2c1=O 18%
O=C(Cc1ccccc1)Nc1nc(-c2ccc(F)c(F)c2)cs1 75%
COc1cccc(CN2C[C@@H]3N[C@H](C2)C3c2ccc(-c3cccc(C#N)c3)cc2)c1 (stereo not given in full) 79.6%
COc1ccccc1CN1C[C@@H]2N[C@H](C1)C2c1ccc(-c2ccccc2OC)cc1 (stereo not given in full) 40.7% [at 21 µM]
COc1cccc(-c2ccc(C3[C@@H]4CN(Cc5ccccn5)C[C@H]3N4)cc2)c1 (stereo not given in full) 59.2%
Cc1cccc(-c2ccc(C3[C@@H]4CN(C(=O)C5CCCCC5)C[C@H]3N4)cc2)c1 (stereo not given in full) 58.1% [at 10 µM]
COc1cccc(C(=O)c2c[nH]c(C(=O)NCc3cccnc3)c2)c1 269%
CCN(CC)S(=O)(=O)c1c(Br)cc(C)cc1Br 56.1%
CCN(CC)c1ccc(N)cc1S(=O)(=O)Nc1ccccc1OC 63.3%
O=C(C(Cc1ccccc1)n1cccc1)N1CCN(c2ccccc2)CC1 (stereo not given) 156%
O=C(c1ccccc1)c1nn(-c2ccc(Cl)cc2)c(=O)cc1C(F)(F)F 57% [at 10 µM]
CCn1c(=S)[nH]c2cc(S(=O)(=O)N3CCCCC3)ccc21 144%
C[C@@H]1CN([C@H](C)CO)C(=O)c2cccc(NC(=O)c3ccc(-c4nccs4)cc3)c2O[C@@H]1CN(C)Cc1ccc(C(=O)Nc2ccccc2N)cc1 114%
CC(C)C#Cc1ccc([C@@H]2[C@H](CO)N3C(=O)CN(C(=O)NC4CCCC4)C[C@@H]23)cc1 23.8%
CC1(C)OC(C)(C)/C(=C\c2ccc(OCC(N)=O)cc2)C1=O 57% [at 10 µM]
COc1ccc(S(=O)(=O)N(Cc2ccccc2)Cc2nc(-c3ccccc3)no2)cc1 68.8%
Cc1c(OCc2ccc(C(=O)O)cc2)ccc2c(-c3ccccc3)cc(=O)oc12 43.5%
C[C@H](CO)N1C[C@H](C)[C@@H](CN(C)S(=O)(=O)c2ccccc2)OCCCC[C@H](C)Oc2ccc(NC(=O)Nc3cccc4ccccc34)cc2C1=O 48.3% [at 21 µM]
CC(C)NC(=O)N(C)C[C@H]1OCCCC[C@@H](C)Oc2ccc(NC(=O)Cc3ccccc3)cc2C(=O)N([C@@H](C)CO)C[C@H]1C 45.8%
CC(C)NC(=O)Nc1ccc2c(c1)C(=O)N([C@@H](C)CO)C[C@@H](C)[C@@H](CN(C)S(=O)(=O)c1ccccc1)OCCCC[C@H](C)O2 43.1%
C[C@@H]1CN([C@H](C)CO)C(=O)c2cc(N(C)C)ccc2O[C@@H](C)CCCCO[C@H]1CN(C)C(=O)Nc1ccccc1 69%
COCCOC(=O)N1C(=O)[C@@]2(c3ccccc31)[C@H](c1ccccc1OCCO)N1[C@H](c3ccccc3)[C@H](c3ccccc3)OC(=O)[C@H]1[C@@H]2C(=O)N1CCCCCCC1 29.6%
c1ccc(-c2c(-c3ccccc3)n(Cc3ccco3)c3ncnc(NCCCn4ccnc4)c23)cc1 228%
C=CCn1c(SCC(=O)NC(=O)NCc2ccco2)nc2sc(CC)cc2c1=O 35.5%
O=C(CSc1nc2c(sc3ccccc32)c(=O)n1CCc1ccccc1)NCc1ccco1 44.7%
CCOC(=O)c1ccc(NC(=O)Nc2ccc(F)cc2)cc1 34.3%
CC(=O)Nc1ccc(Nc2ncnc3c2cnn3-c2ccc(C)cc2C)cc1 105%
Cc1cc(Nc2cccc(Cl)c2)c2ccccc2n1 75.5%
Cc1cc(C)c(S(=O)(=O)Nc2ccccc2-c2ccccc2)c(C)c1 96.5%
COc1ccccc1-c1ccc2c(c1)O[C@@H](CN(C)Cc1ccc3c(c1)OCO3)[C@@H](C)CN([C@@H](C)CO)S2(=O)=O 65.4%
COC(=O)c1ccc(NC(=O)C23CC4CC(C2)CC(n2cnc(Cl)n2)(C4)C3)cc1 81.3%
CCOc1ccc(S(=O)(=O)N2c3ccccc3CC2C)cc1 (stereo not given) 52.3%
CCOc1ccc(N2C(=O)CC(Cc3ccc(Br)cc3)C2=O)cc1 (stereo not given) 46.2%
CCCCN=C1NC(=O)C(CC(=O)Nc2ccc(Cl)cc2)S1 (stereo not given) 77.7%
O=C(Cc1ccccc1)N1CCN(C(=O)c2cccs2)CC1 74.4%
CCN1CCN(c2ncc(C(=O)Nc3cc(Cl)ccc3OC)c3ccccc23)CC1 52.8% [at 10 µM]
CCN1CCN(c2cc(C)c3cc(NC(=O)c4ccc(Br)o4)ccc3n2)CC1 39.5%
C[C@H]1CN([C@@H](C)CO)C(=O)c2cccc(NS(=O)(=O)c3ccc(F)cc3)c2O[C@H]1CN(C)Cc1ccc(C(F)(F)F)cc1 70.5%
COc1ccc(S(=O)(=O)N(C)C[C@@H]2Oc3cc(C#CC4CC4)ccc3S(=O)(=O)N([C@H](C)CO)C[C@@H]2C)cc1 43%
COc1ccc(S(=O)(=O)N(C)C[C@@H]2Oc3cc(C#CC4CC4)ccc3S(=O)(=O)N([C@@H](C)CO)C[C@@H]2C)cc1 51.9%
CCCCC(=O)Nc1ccc(NC(=O)c2cccs2)cn1 38.6%
OCCNc1nc(N2CCCCC2)nc2ccccc12 45.5%
Cc1ccc(-c2nnc(Nc3ccc4c(c3)OCO4)c3ccccc23)cc1S(=O)(=O)NCCO 76.8%
O=[N+]([O-])c1cc(-c2nnc(Nc3ccc(O)cc3)c3ccccc23)ccc1N1CCOCC1 90.6%
Cc1ccc2c(CN(Cc3ccccc3)Cc3ccccc3)cc(=O)oc2c1 38.4%
COCCNC(=O)c1ccc(C)cc1C 24.6%
COc1ccc(S(=O)(=O)N2CC[C@@H]3[C@H](CO)Nc4ccc(-c5ccccc5F)cc4[C@@H]32)cc1 68.9% [at 21 µM]
Cc1ccc(S(=O)(=O)N(Cc2ccc(F)cc2)Cc2ccco2)cc1 84.4%
CCOc1ccc(Nc2oc(-c3ccc(Cl)cc3)nc2C#N)cc1 58% [at 10 µM]
CO[C@@H]1CN(C)C(=O)c2cc(NC(=O)c3ccc4c(c3)OCO4)ccc2OC[C@@H](C)N(CC2CC2)C[C@H]1C 17.3% [at 21 µM]
COc1ccc(S(=O)(=O)N(C)C[C@@H]2Oc3ccc(NC(=O)CCN4CCOCC4)cc3C(=O)N([C@H](C)CO)C[C@H]2C)cc1 22.6%
COCC(=O)Nc1ccc2c(c1)OC[C@@H](C)N(CCc1ccccc1)C[C@H](C)[C@H](OC)CN(C)C2=O 51.7%
COC(=O)c1c(NC(=O)COC(=O)[C@@H](NS(=O)(=O)c2ccccc2)C(C)C)sc2c1CCC2 67.1%
Cc1cc(Nc2ccccc2)cc(=O)n1C 16.7%
CCN(CC)CCOc1ccc(/C(=C(\Cl)c2ccccc2)c2ccccc2)cc1 61.5% [at 10 µM]
COc1ccc(CN(CCC(C)C)S(=O)(=O)c2ccccc2Br)cc1 127%
O=C(NC1CCCCC1)c1cccnc1C(=O)O 37.9%
Nc1nnc(SCC(=O)NC2CCCCC2)n1-c1ccccc1 11.5%
Cc1ccccc1Cn1cc(NC(=O)c2cc(-c3cccs3)on2)cn1 81%
Cc1cc2cc3c(cc2nc1SCC(=O)OC(C)C)OCCO3 60.8%
Cc1cccc(-c2ccc3[nH]c4c(c3c2)CCN2C[C@@H]([C@H](C)O)[C@@H](N(C)C(=O)NC3CCCCC3)C[C@@H]42)c1 56.9%
O=C(Nc1ccc(-c2noc(CCc3ccccc3)n2)cc1)c1cccnc1 407%
COC(=O)c1ccc2[nH]c3cccc(/C(=C/c4ccccc4)c4ccccc4)c3c2c1 55%
O=C(Nc1cnc2ccccc2c1)c1cccnc1 156% [at 5 µM]
COc1ccc(Br)cc1CNc1ccccc1 103%
CCn1c(SCC(=O)Nc2ccc(NC(=O)c3ccco3)cc2)nnc1-c1cccs1 162% [at 10 µM]
Cc1cc(C)n2c(SCC(=O)NCc3ccco3)nnc2n1 22.2%
NC(=O)Cc1ccc2c(c1)[nH]c1ccccc12 177%
Cc1ccc(S(=O)(=O)N2C[C@@H]3N[C@H](C2)[C@@H]3c2ccc(-c3cccc(C)c3)cc2)cc1 23.7%
O=S(=O)(c1ccc(Cl)cc1)N1[C@@H]2CNC[C@H]1C2c1ccc(-c2cccc(F)c2)cc1 (stereo not given in full) 115% [at 21 µM]
Cc1ccccc1-c1ccc(C2[C@@H]3CN(S(=O)(=O)c4ccccc4C)C[C@H]2N3)cc1 (stereo not given in full) 50.7%
COc1ccccc1-c1ccc(C2[C@@H]3CN(S(=O)(=O)c4ccc(C)cc4)C[C@H]2N3)cc1 (stereo not given in full) 43.6% [at 21 µM]
